Screening results from PubChem.
AMA1 RON2 block – AMA1-RON2 (P. falciparum) interaction inhibition. Potency, µM (highest dose often 58.2 µM), for inactives: at the top dose activity change, negative = inhibition, usual class: inhibitors. 360,000 tested, 0.2% active. AlphaScreen AMA1-biotinylated RON2 peptide binding;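 note: potency is the fitted concentration of half-maximal effect; 0% = vehicle wells and -100% = peptide control; nearly all actives have a fitted effect of over 45% in size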
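AMA1 (3D7) with his tag at 25 nM final met compounds first, then biotinylated RON2 peptide at 25 nM; detection used donor plus acceptor beads, 10 µg/mL apiece, read by AlphaScreen after 30 min at room temperature.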
AmpC inh detg – blocks E. coli AmpC beta-lactamase in detergent assay; P00811; Potency, µM (doses to about 114 µM), without a hit: top-dose activity change, negative = inhibition, hits mostly inhibitors; AmpC hydrolysis of nitrocefin, absorbance 480 nm, 0.01% Triton; 370,000 tested, 0.041% active;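 note: potency is the fitted concentration of half-maximal effect; 0% = no-compound wells and -100% = no-enzyme wells; nearly all actives have a fitted effect of over 25% in size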
Target sequence (P00811 whole entry, looked up): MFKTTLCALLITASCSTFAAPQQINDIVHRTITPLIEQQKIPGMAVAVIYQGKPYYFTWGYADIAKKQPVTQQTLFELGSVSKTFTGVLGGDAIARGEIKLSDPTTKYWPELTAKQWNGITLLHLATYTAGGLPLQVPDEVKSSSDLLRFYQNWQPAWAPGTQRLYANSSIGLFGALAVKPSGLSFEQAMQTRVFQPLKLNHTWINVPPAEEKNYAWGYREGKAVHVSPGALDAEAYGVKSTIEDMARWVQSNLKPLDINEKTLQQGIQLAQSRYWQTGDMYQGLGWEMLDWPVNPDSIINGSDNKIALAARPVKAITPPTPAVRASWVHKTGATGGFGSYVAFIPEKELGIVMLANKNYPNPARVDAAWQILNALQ
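AmpC (5.3 nM in the dispensed reagent) in 20 mM phosphate pH 7.0 with 0.01% (detergent screen) or 0.0001% Triton X-100 was preincubated with compounds for 15 min at room temperature. Nitrocefin was then added from an 800 uM solution, and hydrolysis was followed at 480 nm.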
Shiga inhibitor – inhibitors of Shiga toxin in Vero cells. inhibition, % at 38.7 µM. 290,000 tested, 9.2% active. Vero cells, Shiga toxin protein synthesis inhibition reporter. AID 2315; in the data active = inhibition mostly above about 28%, no sharp cut-off; inactive = mostly below about 43%; note: 0% is about no effect
CHX counter-1 – counter-screen for Shiga toxin inhibitors: cycloheximide protein synthesis inhibition | cell reporter, cycloheximide protein synthesis inhibition counterscreen | max response, % | 300,000 tested, 12% active; in the data active = max response mostly above about 13%, no sharp cut-off; inactive = mostly below about 14%; note: read at 38.3 µM for the half of the compounds with a filed dose; 0% is about no effect
AmpC inh no detg – AmpC beta-lactamase inhibition without detergent; P00811; AmpC nitrocefin hydrolysis, absorbance 480 nm, 0.0001% Triton; Potency, µM (doses to about 57.1 µM), without a hit: top-dose activity change, negative = inhibition, most hits filed as inhibitors; 330,000 tested, 0.52% active;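 note: potency is the fitted concentration of half-maximal effect; plate controls were no compound for no effect and no enzyme for full effect; nearly all actives have a fitted effect of over 20% in size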
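AmpC (5.3 nM in the dispensed reagent) in 20 mM phosphate pH 7.0 with 0.01% (detergent screen) or 0.0001% Triton X-100 was preincubated with compounds for 15 min at room temperature. Nitrocefin was then added from an 800 uM solution, and hydrolysis was followed at 480 nm.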
SARS PLpro yeast – inhibitors of SARS-CoV papain-like protease in yeast | S. cerevisiae expressing SARS-CoV PLpro, growth rescue | Potency, µM (highest dose often 32.9 µM), inactives show top-dose activity, positive = growth rescue, actives largely listed as activators | AID 485353 | 330,000 tested, 0.19% active; calls by dose curve; note: potency is the fitted concentration of half-maximal effect; 0% is about no effect; nearly all actives have a fitted effect of over 55% in size
CHX counter-2 – protein synthesis counter-screen activity for Shiga toxin hits. Potency, µM (titrated, usually from 38.3 µM), for the others: top-dose activity (activation), actives largely listed as activators. AID 2318. shares compounds with Shiga inhibitor. Cycloheximide counterscreen, protein synthesis reporter, Shiga toxin assay. 510 tested, 3% active; calls by dose curve; note: potency is the fitted concentration of half-maximal effect; 0% is about no effect
* hit, by the source's call. The full list was thinned out, with hits kept by preference. Unless noted, calls come from the whole dose curve; as a rule, active = well fitted curve in the direction sought with a large enough effect; inconclusive = small, poorly fitted or top-dose-only effect, or another doubt; inactive = no such curve, though single readings can be large; an effect the other way counts as inactive or inconclusive.

How did O=C(O)Cc1ccc2oc(-c3ccccn3)nc2c1 do in these assays?
AMA1 RON2 block: 21%; AmpC inh detg: 0%; Shiga inhibitor: 38*; CHX counter-1: 13; AmpC inh no detg: -22%; SARS PLpro yeast: 0%; CHX counter-2: inconclusive

What do the screens show for `CCc1cc2c(SCC(=O)O)ncnc2s1`?
AMA1 RON2 block: 3%; AmpC inh detg: -5%; Shiga inhibitor: -17; CHX counter-1: 5; AmpC inh no detg: -32%; SARS PLpro yeast: 2%

How did O=C1CCCc2cc(S(=O)(=O)N3CCCC(C(=O)NCc4ccccc4Cl)C3)ccc2N1 (stereo not given) do in these assays?
AmpC inh detg: 28%

Results for Cc1nnc(NC(=O)C2COc3ccccc3O2)s1 (stereo not given) ?
AMA1 RON2 block: 7%; AmpC inh detg: -23%; Shiga inhibitor: 99*; CHX counter-1: 15; AmpC inh no detg: -15%; SARS PLpro yeast: 2%; CHX counter-2: inconclusive

How did O=C(CN1CCN(c2ncc(C(F)(F)F)cc2Cl)CC1)NC(=O)NCc1ccccc1 do in these assays?
AMA1 RON2 block: -3%; AmpC inh detg: -14%; Shiga inhibitor: 68*; CHX counter-1: 2; AmpC inh no detg: 2%; SARS PLpro yeast: 3%; CHX counter-2: 0%

How did CCN(CCCNC(=O)c1cc2cc3cc(OC)ccc3nc2s1)c1cccc(C)c1 do in these assays?
AmpC inh detg: 19%

What do the screens show for `Cc1ccc2c(c1)N(CC(=O)N1CCCC1)C(=O)CO2`?
AMA1 RON2 block: 0%; AmpC inh detg: -3%; Shiga inhibitor: 35*; CHX counter-1: 3; AmpC inh no detg: -4%; SARS PLpro yeast: 1%; CHX counter-2: -1%

How did Cc1ccc2c(CN3CCCCC3C)cc(=O)oc2c1C (stereo not given) do in these assays?
AMA1 RON2 block: -6%; AmpC inh detg: -4%; Shiga inhibitor: 40*; CHX counter-1: 5; AmpC inh no detg: -22%; SARS PLpro yeast: 1%; CHX counter-2: -1%

Results for CCN(CCn1cccn1)Cc1nc(-c2ccccc2)no1 ?
AMA1 RON2 block: 11%; AmpC inh detg: -2%; Shiga inhibitor: 34*; CHX counter-1: 7; AmpC inh no detg: 14%; SARS PLpro yeast: -2%; CHX counter-2: 4%

How did Cc1ccc(NC2=NCC(=O)N2C2CCCC2)cc1 do in these assays?
AMA1 RON2 block: 7%; AmpC inh detg: -7%; Shiga inhibitor: 58*; CHX counter-1: 7; AmpC inh no detg: -22%; SARS PLpro yeast: 1%; CHX counter-2: -2%

How did CC(=O)Nc1ccc(Oc2ccc(-c3noc(C)n3)cc2)cc1 do in these assays?
AMA1 RON2 block: 0%; AmpC inh detg: 3%; Shiga inhibitor: 82*; CHX counter-1: 12; CHX counter-2: 0%

How did COC(=O)c1ccc(-n2cc(-c3ccc(OC)cc3)[nH]c2=S)cc1 do in these assays?
AMA1 RON2 block: 0%; AmpC inh detg: inconclusive; Shiga inhibitor: 51; CHX counter-1: 7; AmpC inh no detg: inconclusive; SARS PLpro yeast: 3%

Results for Cn1cc(Br)c(C(=O)N2CCc3ccccc32)n1 ?
AMA1 RON2 block: -3%; AmpC inh detg: 0%; Shiga inhibitor: active; CHX counter-1: 9; AmpC inh no detg: -10%; SARS PLpro yeast: 7%; CHX counter-2: 6%

Results for COc1ccc(-n2c(O)c(/C=N/NS(=O)(=O)c3ccc(C)c([N+](=O)[O-])c3)c3ccccc3c2=O)cc1OC ?
AMA1 RON2 block: 28%; AmpC inh detg: 0%; Shiga inhibitor: -10; CHX counter-1: -4; AmpC inh no detg: 50%; SARS PLpro yeast: 0%

How did O=C1NCC(=O)N2C(c3ccccc3)c3[nH]c4ccccc4c3C[C@@H]12 (stereo not given in full) do in these assays?
AMA1 RON2 block: 5%; AmpC inh detg: 3%; Shiga inhibitor: 1; CHX counter-1: -1; AmpC inh no detg: -16%; SARS PLpro yeast: 2%

What do the screens show for `COc1ccc(C(CNC(=O)C(CCSC)NC(=O)c2ccccc2Cl)N2CCOCC2)cc1` (stereo not given)?
AMA1 RON2 block: -14%; AmpC inh detg: 0%; AmpC inh no detg: 13%; SARS PLpro yeast: 5%

What do the screens show for `COc1cc(C(=O)N/N=C/c2ccccn2)cc(OC)c1OC`?
AMA1 RON2 block: 99%; AmpC inh detg: -10%; Shiga inhibitor: -13; CHX counter-1: -2; AmpC inh no detg: -13%; SARS PLpro yeast: 2%

Results for Cc1ccc(N2CCN(C(=O)c3ccccc3NC(=O)c3ccccc3C(=O)O)CC2)cc1 ?
AMA1 RON2 block: -14%; AmpC inh detg: 8%; Shiga inhibitor: 39*; CHX counter-1: 3; AmpC inh no detg: -26%; SARS PLpro yeast: 19%; CHX counter-2: -1%

Results for Cc1nn(C(C)(C)C)c(N)c1-c1ccccc1 ?
AMA1 RON2 block: -6%; AmpC inh detg: -15%; Shiga inhibitor: 10; CHX counter-1: 14; AmpC inh no detg: -7%; SARS PLpro yeast: -8%

What do the screens show for `O=C(Nn1cnnc1)c1cc([N+](=O)[O-])cc([N+](=O)[O-])c1`?
AMA1 RON2 block: -1%; AmpC inh detg: inconclusive; Shiga inhibitor: -13; CHX counter-1: 1; AmpC inh no detg: -4%; SARS PLpro yeast: 17%

Results for CC(C)CN1CCN(C(=O)CCc2nnc(Cc3c[nH]c4ccccc34)o2)[C@@H](C)C1=O ?
AMA1 RON2 block: -4%; AmpC inh detg: 3%; Shiga inhibitor: 36*; CHX counter-1: 17; AmpC inh no detg: 89%; SARS PLpro yeast: 3%; CHX counter-2: inconclusive

Results for CC(=O)Nc1ccc(C2(O)COc3ccccc3O2)cc1 (stereo not given) ?
AMA1 RON2 block: -11%; AmpC inh detg: inconclusive; Shiga inhibitor: 132*; CHX counter-1: 14; AmpC inh no detg: -15%; SARS PLpro yeast: 6%; CHX counter-2: 5%

What do the screens show for `CN1CCc2c(sc3c2C(=O)NC(c2ccc4c(c2)OCO4)N3)C1` (stereo not given)?
AMA1 RON2 block: 3%; AmpC inh detg: inconclusive; Shiga inhibitor: 29*; CHX counter-1: 15; AmpC inh no detg: -11%; SARS PLpro yeast: -3%; CHX counter-2: 4%

What do the screens show for `Nc1ccc2nc(-c3ccc(-c4nc5ccc(N)cc5[nH]4)cc3)[nH]c2c1`?
AMA1 RON2 block: -13%; AmpC inh detg: -10%; Shiga inhibitor: 33; CHX counter-1: -3; AmpC inh no detg: -23%; SARS PLpro yeast: -1%

Results for Cc1ccc(C(=O)CSc2nnnn2C(C)C)c(C)c1 ?
AMA1 RON2 block: -1%; AmpC inh detg: -1%; Shiga inhibitor: 33*; CHX counter-1: 1; AmpC inh no detg: -13%; SARS PLpro yeast: -6%; CHX counter-2: 0.32µM*
